Results: PubChem BioAssay (Tox21)
Inconclusive results are not listed. Active and inactive are the calls of the source. Unless noted, the call rests on the fitted dose curve; in most records, active means well fitted curve in the direction sought with a large enough effect in the repeat runs; inconclusive means weak or mixed curves; inactive means no such curve, though single readings can be large; an effect the other way counts as inactive or inconclusive.

What was measured:
[1] = qHTS assay for small molecule agonists of the p53 signaling pathway (AID 651631; calls by dose curve; further: nearly all actives have a fitted effect of over 15% in size)
Summary of the method: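 Read-out is beta-lactamase FRET fluorescence measured 2 h after substrate addition at room temperature, in HCT-116 cells with a p53 response element-driven reporter exposed to compounds for 16 h at 37 °C.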

[2] = qHTS assay for small molecules that induce genotoxicity in human embryonic kidney cells expressing luciferase-tagged ATAD5 (AID 651632); further: nearly all actives have a fitted effect of over 15% in size
Summary of the method: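 Test compounds were delivered by pin tool onto HEK293T reporter cells (2,000/well) expressing ATAD5 fused to luciferase. After 16 hr at 37C, 5% CO2, Amplite was added for 30 min at room temperature and luminescence was measured.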

[3] = qHTS assay for small molecule agonists of the p53 signaling pathway - cell viability (AID 651633; calls by dose curve;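 further: p53RE-bla HCT reporter cells with a stable beta-lactamase p53 reporter; series mostly up to about 83 µM; nearly all actives have a fitted effect of over 30% in size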)
Summary of the method: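 p53RE-bla cells, seeded at 4,000 per well and rested 5 h at 37 C/5% CO2, received compounds in DMSO for 16 h at 37 C. CellTiter-Glo was then added, and luminescence was read after 30 min at room temperature to gauge cytotoxicity.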

[4] = qHTS assay for small molecules that induce genotoxicity in human embryonic kidney cells expressing luciferase-tagged ATAD5 - cell viability (AID 651634; calls by dose curve; further: nearly all actives have a fitted effect of over 25% in size)
Summary of the method: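 Quantitative high-throughput format. HEK293T cells expressing ATAD5 fused to luciferase were plated at 2,000 cells/well and treated 15.5 hr with compound versus DMSO. Viability was determined by fluorescent live-cell protease substrate, 30 min at 37C.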

[5] = qHTS assay for small molecule disruptors of the mitochondrial membrane potential - cell viability (AID 720634; calls by dose curve;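 further: human HepG2 liver cancer cells; series mostly up to about 83 µM; nearly all actives have a fitted effect of over 20% in size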)
Summary of the method: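 Same-well counter-screen: following the MMP dye addition, CellTiter-Glo was added to 1 hr compound-treated HepG2 cells and luminescence read after 30 min at room temperature.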

[6] = qHTS assay to test for compound auto fluorescence at 590 nm (red) in HepG2 cells (AID 720674)
Summary of the method: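 Compound auto-fluorescence is scored relative to Rose Bengal sodium, measured at 540/590 nm in live HepG2 cultures after 1 hr compound contact (37 C, 5% CO2).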

[7] = qHTS assay to test for compound auto fluorescence at 535 nm (green) in HepG2 cells (AID 720675)
[8] = qHTS assay to test for compound auto fluorescence at 460 nm (blue) in HEK293 cells (AID 720678)
Summary of the method: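 HEK293, 2,000 cells/well, 10% dialyzed FBS; attach 4-5 hr 37C; pin compound or DMSO; o/n 37C/5% CO2; fluorescence 405/460 nm; triamterene-equivalent units.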

[9] = qHTS assay to test for compound auto fluorescence at 590 nm (red) in HEK293 cells (AID 720679)
Summary of the method: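 Intensity at 540nm excitation and 590nm emission is reported as Rose Bengal sodium-equivalent autofluorescence. Measurements followed overnight exposure (37C, 5% CO2) of HEK293 cells, 2,000 per well, to 23 nL compound.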

[10] = qHTS assay to test for compound auto fluorescence at 535 nm (green) in HEK293 cells (AID 720680)
[11] = qHTS assay to test for compound auto fluorescence at 460 nm (blue) in HEK293 cell free culture (AID 720681)
Summary of the method: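 Test compounds were pinned into cell-free culture medium (DMEM with 10% FBS) and fluorescence was read directly at Ex/Em 405/460 nm. Signals were expressed as fluorescence equivalents of triamterene, with DMSO vehicle as control.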

[12] = qHTS assay to test for compound auto fluorescence at 535 nm (green) in HEK293 cell free culture (AID 720682)
Summary of the method: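 Fluorescein serves as the green reference fluorophore; each compound's intrinsic emission at 535 nm (excitation 485 nm) is reported as an equivalent amount of that dye, measured in serum-containing DMEM without cells.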

[13] = qHTS assay to test for compound auto fluorescence at 590 nm (red) in HEK293 cell free culture (AID 720683)
Summary of the method: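 Tox21 10K library compounds were pinned into cell-free DMEM with 10% FBS and fluorescence was read at excitation 540 nm. Activity is expressed as Rose Bengal sodium equivalency.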

[14] = qHTS assay to test for compound auto fluorescence at 590 nm (red) in HepG2 cell free culture (AID 720684)
Summary of the method: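 Readout: intrinsic compound fluorescence at 590 nm emission after 540 nm excitation, scaled to Rose Bengal sodium. Matrix was cell-free MEM with 10% FBS; DMSO vehicle wells served as control.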

[15] = qHTS assay to test for compound auto fluorescence at 460 nm (blue) in HepG2 cell free culture (AID 720685)
Summary of the method: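 Cell-free plates of MEM plus 10% FBS received 23 nL compound or DMSO vehicle; blue-channel (405/460 nm) intensity scored against triamterene as reference fluorophore.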

[16] = qHTS assay to test for compound auto fluorescence at 535 nm (green) in HepG2 cell free culture (AID 720686)
[17] = qHTS assay to test for compound auto fluorescence at 460 nm (blue) in HepG2 cells (AID 720687)
Summary of the method: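 Cells (2,000/well in MEM with 10% FBS) attached overnight at 37 C, then were exposed to compound or DMSO for 1 hr at 37 C, 5% CO2. Fluorescence read at Ex/Em 405/460 nm, expressed as triamterene-equivalent signal.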

[18] = target: Glucocorticoid receptor (Homo sapiens) (UniProt P04150); experiment: qHTS assay to identify small molecule agonists of the glucocorticoid receptor (GR) signaling pathway (AID 720691; active means well fitted activation curve with a large enough effect in the signal ratio in the repeat runs, not every such curve was filed as active; the % refers to the signal ratio)
Summary of the method: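 A HeLa cervical cancer line expressing GR and a glucocorticoid response element-driven beta-lactamase gene is treated with compounds for 18 h; LiveBLAzer B/G FRET substrate is then applied and fluorescence read.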

[19] = qHTS assay for small molecule disruptors of the mitochondrial membrane potential (AID 720635)
Summary of the method: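 HepG2 cells (2,000/well) attached overnight at 37C, then took compound for 1 hr at 37C, 5% CO2. Mito-MPS dye was added for 30 min; fluorescence was read at 490/535 nm (monomers) and 540/590 nm (aggregates).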

[20] = target: Glucocorticoid receptor (Homo sapiens) (UniProt P04150); experiment: qHTS assay to identify small molecule antagonists of the glucocorticoid receptor (GR) signaling pathway (AID 720692; active means well fitted inhibition curve with a large enough effect in the signal ratio in the repeat runs, not every such curve was filed as active; the % refers to the signal ratio)
Summary of the method: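 GRE-bla HeLa line, dex-stimulated (5 nM final). Compound exposure 18 h, 37 C. Beta-lactamase FRET read after 2 h RT substrate.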
On the % scale 0 is the no-effect control and ±100 the full control effect.

Glucocorticoid receptor (Homo sapiens), sequence (P04150 whole entry, looked up): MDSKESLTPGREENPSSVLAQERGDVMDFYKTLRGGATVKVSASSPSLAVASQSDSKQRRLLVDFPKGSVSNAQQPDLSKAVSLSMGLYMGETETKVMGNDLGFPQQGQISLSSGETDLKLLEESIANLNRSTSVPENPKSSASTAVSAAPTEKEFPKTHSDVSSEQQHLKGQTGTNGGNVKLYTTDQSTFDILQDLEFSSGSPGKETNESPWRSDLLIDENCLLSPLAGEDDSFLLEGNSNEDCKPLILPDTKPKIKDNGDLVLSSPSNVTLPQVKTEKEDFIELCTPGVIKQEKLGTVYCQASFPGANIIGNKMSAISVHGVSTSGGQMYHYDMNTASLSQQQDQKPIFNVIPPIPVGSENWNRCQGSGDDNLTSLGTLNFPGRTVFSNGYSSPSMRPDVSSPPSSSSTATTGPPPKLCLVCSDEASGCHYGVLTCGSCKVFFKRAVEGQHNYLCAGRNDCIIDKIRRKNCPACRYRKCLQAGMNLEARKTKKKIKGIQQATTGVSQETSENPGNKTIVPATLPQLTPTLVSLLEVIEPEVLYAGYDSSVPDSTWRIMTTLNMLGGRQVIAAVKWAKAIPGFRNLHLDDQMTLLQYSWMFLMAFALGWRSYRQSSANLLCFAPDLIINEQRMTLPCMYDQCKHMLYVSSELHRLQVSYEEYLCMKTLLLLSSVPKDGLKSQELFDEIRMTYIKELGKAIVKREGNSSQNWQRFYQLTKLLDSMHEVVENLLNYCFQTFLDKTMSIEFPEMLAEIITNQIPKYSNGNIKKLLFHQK

CCOC(=O)c1cncn1C(C)c1ccccc1 (centres undefined)
inactive: Potency [1] | Potency [2] | Potency [3] | Potency [4] | Potency [5] | fluorescence, relative to Rose Bengal [6] -0.315% [at 18.6 µM] | fluorescence, % of fluorescein control [7] 0.021% [at 18.6 µM] | fluorescence, % of triamterene [8] -0.152% [at 18.6 µM] | fluorescence, % of fluorescent control [9] 0.134% [at 18.6 µM] | fluorescence, % of fluorescein [10] -0.183% [at 18.6 µM] | fluorescence, % of fluorescent control [11] -0.0565% [at 18.6 µM] | activity change [12] -0.219% [at 18.6 µM] | fluorescence, % of fluorescent control [13] 0.175% [at 18.6 µM] | fluorescence, % of Rose Bengal [14] 0.117% [at 18.6 µM] | fluorescence, % of fluorescent control [15] -0.0673% [at 18.6 µM] | fluorescence, % of fluorescein control [16] 0.0291% [at 18.6 µM] | fluorescence, % of fluorescent control [17] 0.278% [at 18.6 µM] | Potency [18]

CC(Cl)C(=O)O (centres undefined)
inactive: Potency [1] | Potency [2] | Potency [3] | Potency [4] | Potency [5] | outcome [6] | outcome [7] | outcome [8] | outcome [9] | outcome [10] | outcome [11] | outcome [12] | outcome [13] | outcome [14] | outcome [15] | outcome [16] | outcome [17]

CCCCC(CC)CO[N+](=O)[O-] (centres undefined)
inactive: Potency [1] | Potency [2] | Potency [3] | Potency [4] | Potency [5] | Potency [19] | outcome [6] | outcome [7] | outcome [8] | outcome [9] | outcome [10] | outcome [11] | outcome [12] | outcome [13] | outcome [14] | outcome [15] | outcome [16] | outcome [17] | Potency [18] | Potency [20]

CCCN(CCC)C(=O)Cc1c(-c2ccc(Cl)cc2)nc2ccc(Cl)cn12
inactive: Potency [1] | Potency [2] | Potency [3] | Potency [4] | Potency [5] | outcome [6] | outcome [7] | outcome [8] | outcome [9] | outcome [10] | outcome [11] | outcome [12] | outcome [13] | outcome [14] | outcome [15] | outcome [16] | outcome [17]

COC1=CC(=O)O[C@@H](/C=C/c2ccc3c(c2)OCO3)C1
inactive: Potency [1] | Potency [2] | Potency [3] | Potency [4] | Potency [5] | outcome [6] | outcome [7] | outcome [8] | outcome [9] | outcome [10] | outcome [11] | outcome [12] | outcome [13] | outcome [14] | outcome [15] | outcome [16] | outcome [17] | Potency [18] | Potency [20]

CCN(C(C)=O)c1cccc(-c2ccnc3c(C#N)cnn23)c1
inactive: Potency [1] | Potency [2] | Potency [3] | Potency [4] | Potency [5] | outcome [6] | outcome [7] | outcome [8] | outcome [9] | outcome [10] | outcome [11] | outcome [12] | outcome [13] | outcome [14] | outcome [15] | outcome [16] | outcome [17]

CNC(=O)Oc1cccc(N=CN(C)C)c1
inactive: Potency [1] | Potency [2] | Potency [3] | Potency [4] | Potency [5] | Potency [19] | outcome [6] | outcome [7] | outcome [8] | outcome [9] | outcome [10] | outcome [11] | outcome [12] | outcome [13] | outcome [14] | outcome [16] | outcome [17]

O=C1CC[C@@]2(O)[C@H]3Cc4ccc(O)c5c4[C@@]2(CCN3CC2CC2)[C@H]1O5
inactive: Potency [1] | Potency [2] | Potency [3] | Potency [4] | Potency [5] | outcome [6] | outcome [7] | outcome [8] | outcome [9] | outcome [10] | outcome [11] | outcome [12] | outcome [13] | outcome [14] | outcome [15] | outcome [16] | outcome [17] | Potency [18] | Potency [20]

COc1cc(C[C@@H](C)N)c(OC)cc1Br
inactive: Potency [1] | Potency [2] | Potency [3] | Potency [4] | Potency [5] | outcome [6] | outcome [7] | outcome [8] | outcome [9] | outcome [10] | outcome [11] | outcome [12] | outcome [13] | outcome [14] | outcome [15] | outcome [16] | outcome [17]

CC(C)OC(=O)Cc1ccccc1
inactive: Potency [1] | Potency [2] | Potency [3] | Potency [4] | Potency [5] | Potency [19] | outcome [6] | outcome [7] | outcome [8] | outcome [9] | outcome [10] | outcome [11] | outcome [12] | outcome [13] | outcome [14] | outcome [16] | outcome [17] | Potency [18] | Potency [20]

CCCCCCCCCCCCN(C)C
inactive: Potency [1] | Potency [2] | Potency [3] | Potency [4] | Potency [5] | Potency [19] | outcome [6] | outcome [7] | outcome [8] | outcome [9] | outcome [10] | outcome [11] | outcome [12] | outcome [13] | outcome [14] | outcome [16] | outcome [17] | Potency [18] | Potency [20]

Cc1ccc2c(C)cccc2c1
inactive: Potency [1] | Potency [2] | Potency [3] | Potency [4] | Potency [5] | outcome [6] | outcome [7] | outcome [8] | outcome [9] | outcome [10] | outcome [11] | outcome [12] | outcome [13] | outcome [14] | outcome [15] | outcome [16] | outcome [17] | Potency [18]

SCc1ccccc1
inactive: Potency [1] | Potency [2] | Potency [3] | Potency [4] | Potency [5] | outcome [6] | outcome [7] | outcome [8] | outcome [9] | outcome [10] | outcome [11] | outcome [12] | outcome [13] | outcome [14] | outcome [15] | outcome [16] | outcome [17] | Potency [18]

Cc1nc2ccccc2c(=O)n1-c1ccccc1Cl
inactive: Potency [1] | Potency [2] | Potency [3] | Potency [4] | Potency [5] | outcome [6] | outcome [7] | outcome [8] | outcome [9] | outcome [10] | outcome [11] | outcome [12] | outcome [13] | outcome [14] | outcome [15] | outcome [16] | outcome [17] | Potency [18] | Potency [20]
